Compound activity deposited in PubChem BioAssay by several laboratories.
This is a sample that favours compounds with a hit; in the whole collection about 4.2% have one here.
RecA splice inh – inhibitors of M. tuberculosis RecA intein splicing. 290,000 compounds, 0.75% hits. cell-free RecA intein splicing, fluorescence. inhibition, % (concentration not given with the values). P9WHJ3. AID 2221; in the data active means inhibition above about 30%;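 further: 0% = vehicle wells and 100% = reference inhibitor control wells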
GDH-TPI counter-1 – inhibits GDH-TPI coupling enzymes, artifact for Mtb FBA screen; GDH-TPI coupled enzyme counterscreen, NADH absorbance; inhibition, % at 4.8 µM; 360,000 compounds, 1.2% hits;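 further: 0% = DMSO wells and 100% = wells lacking the enzyme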
Mtb FBA inh – inhibitors of M. tuberculosis fructose-bisphosphate aldolase. 360,000 compounds, 2.3% hits. AID 588726. purified M. tuberculosis FBA, fluorescence read-out. P9WQA3. inhibition, % at 1 µM; in the data active means inhibition above about 27%;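 further: 0% = vehicle and 100% = reference inhibitor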
Target sequence (P9WQA3 whole entry, looked up): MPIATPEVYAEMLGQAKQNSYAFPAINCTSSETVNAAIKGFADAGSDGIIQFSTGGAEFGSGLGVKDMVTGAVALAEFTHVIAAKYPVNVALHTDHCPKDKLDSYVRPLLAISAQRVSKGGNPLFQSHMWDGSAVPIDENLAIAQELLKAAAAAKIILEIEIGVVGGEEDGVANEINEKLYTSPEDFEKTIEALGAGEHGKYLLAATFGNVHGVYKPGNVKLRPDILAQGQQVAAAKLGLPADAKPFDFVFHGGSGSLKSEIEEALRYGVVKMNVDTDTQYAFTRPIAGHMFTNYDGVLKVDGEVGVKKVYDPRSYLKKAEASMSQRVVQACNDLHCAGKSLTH
CCHFV vOTU inh – CCHFV vOTU protease inhibition; Pep-AMC fluorescence; inhibition, % at 11.5 µM; 370,000 compounds, 0.55% hits; further: 0% = vehicle wells with enzyme and 100% = no enzyme wells
Mtb FBA inh conf – confirmation of M. tuberculosis fructose-bisphosphate aldolase inhibitors; shares compounds with Mtb FBA inh; purified M. tuberculosis FBA, fluorescence read-out; inhibition, % at 1 µM; 5,600 compounds, 78% hits; AID 651616; in the data active means inhibition above about 27%;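 further: 0% = vehicle wells and 100% = reference inhibitor wells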
GDH-TPI counter-2 – counter-screen for M. tuberculosis FBA inhibitors: GDH-TPI coupled enzyme inhibition; shares compounds with Mtb FBA inh; GDH-TPI coupled enzyme counterscreen, fluorescence; inhibition, % at 1 µM; 5,600 compounds, 81% hits; in the data active means inhibition above about 10%
GDH-TPI dose – counter-screen for M. tuberculosis FBA inhibitors: GDH-TPI dose response; shares compounds with Mtb FBA inh; GDH-TPI coupled enzyme assay, fluorescence, artifact counterscreen; IC50, µM; 170 compounds, 79% hits; AID 652145; call rule not given here
Starred values were filed as active, the others as inactive; i = inactive; · = not tested or not shown; + = active, no number. Unless noted, no stated cut-off is given here; in the data, active means inhibition above about 30%; inactive means the rest.

SMILES	RecA splice inh	GDH-TPI counter-1	Mtb FBA inh	CCHFV vOTU inh	Mtb FBA inh conf	GDH-TPI counter-2	others
CC1Oc2ccc(C#N)cc2N(Cc2cccc(F)c2)C1=O (stereo not given)	·	15	4	-2	·	·
CCOc1cccc(/C=N/NC(=S)Nc2ccccc2[N+](=O)[O-])c1O	0	9	-5	18	·	·
NC(=O)c1ccccc1NS(=O)(=O)Cc1ccc(Cl)cc1	-1	-6	70*	-31	-9	-8
CCOCCCNC(=O)c1oc2ccc3c(c2c1C)C(O)CC(C)(C)O3 (stereo not given)	-3	21	33*	-2	35*	25*
COc1ccc(-c2cn3cc(Cl)ccc3n2)cc1OC	3	16	57*	-62	72*	47*
Cc1nc2c(C(=O)N3CCOCC3)cnn2c(C)c1Cc1ccc(Cl)cc1	3	20	38*	-23	200*	171*
CC1(c2ccc3ccccc3c2)NC(=O)N(CC(=O)N2CCC(C(N)=O)CC2)C1=O (stereo not given)	-1	1	54*	-11	96*	63*
C[C@H](O)[C@@H]1C(=O)N2CCc3c([nH]c4ccccc34)[C@@H]2C[C@@H]1N(C)C(=O)Nc1ccccc1	·	-4	28*	-93	52*	42*
CC1CCCCC1NC(=O)NC(=O)COC(=O)c1cncc(Br)c1 (stereo not given)	·	0	2	7	·	·
CCOCCCNC(=S)NCCCNc1nc2c(C)c(C)ccc2cc1C#N	·	2	47*	-3	111*	79*
CCOC(=O)c1[nH]c2ccc(OC)cc2c1NC(=O)CCN1CCC(C)CC1	0	·	·	-16	·	·
COc1cccc(C(=O)Oc2ccc(/C=N/Nc3ccc(C(=O)O)cc3)cc2OC)c1	0	16	-1	17	·	·
Cn1cccc1C(=O)N1CCN(S(=O)(=O)c2cccs2)CC1	·	·	·	-5	·	·
CN1C(=S)SC2CS(=O)(=O)CC21 (stereo not given)	-1	10	1	-9	·	·
O=C(Nc1ncn[nH]1)c1ccccc1O	0	1	56*	-23	+	+
CC(C)CNC(=S)N(CCCO)Cc1cc2cc3c(cc2[nH]c1=O)OCO3	·	21	33*	-26	148*	98*
Nc1ccc2c(S(=O)(=O)O)cccc2c1S(=O)(=O)O	·	17	53*	-18	76*	81*
CC(=O)Nc1cc(-c2ccccc2)cn2c(-c3ccc(F)c(Cl)c3)cnc12	·	13	4	0	·	·
CC(=O)/C=C(\C)Nc1ccc(-c2cnc(-c3ccccc3)o2)cc1	10	19	90*	-108	91*	76*
O=C(CCNS(=O)(=O)c1ccccc1)OCC(=O)c1ccc(Br)cc1	1	-1	1	-9	·	·
Cc1cc(OCC(=O)NCCc2c[nH]c3ccccc23)c2c(C)cc(=O)oc2c1	·	12	2	-5	·	·
COC(=O)c1cc(=O)nc(NN=Cc2ccco2)s1	·	·	-8	8	·	·
COc1ccc(-c2c(-c3ccccc3)n(C)c3ccccc23)cc1	·	7	41*	-10	6	-1
O=C(NN1C(=O)c2ccccc2NC1c1ccoc1)c1ccccc1 (stereo not given)	-1	1	8	-22	·	·
COc1cc(/C=N/NC(=S)Nc2cccc(S(=O)(=O)N(C)C)c2)cc(OC)c1O	-3	14	0	11	·	·
SMILES	RecA splice inh	GDH-TPI counter-1	Mtb FBA inh	CCHFV vOTU inh	Mtb FBA inh conf	GDH-TPI counter-2	others
CCOC(=O)C1CCN(C(=O)COC(=O)c2oc3ccc(OC)cc3c2C)CC1	·	-6	40*	22	86*	47*
Cc1cc(N2CCN(c3ccccc3)CC2)nc2ccccc12	12	-2	0	9	·	·
CCCc1cc(=O)[nH]c(SCC(=O)Nc2sc3c(c2C#N)CCC(C)C3)n1 (stereo not given)	-2	4	37*	13	99*	73*
COc1ccccc1CNC(=O)CN(C)S(=O)(=O)c1ccc2c(c1)n(C)c(=O)c(=O)n2C	0	11	-1	15	·	·
Cc1cc2c(c(=O)o1)[C@@]1(C(=O)Nc3ccccc31)C1=C(CCCC1=O)O2	·	·	·	-9	·	·
CCCN(CC(=O)Nc1cc(Cl)ccc1Cl)C(=O)/C=C/c1cc(OC)ccc1OC	·	5	39*	-29	+	+
O=C(CN1CCN(c2cccc(Cl)c2)CC1)N1CCCC1	-3	-8	-14	2	·	·
